Assay outcomes from PubChem BioAssay.
KB-3-1 tox = kills parental KB-3-1 adenocarcinoma cells; KB-3-1 viability, CellTiter-Glo ATP luminescence, 72 h; Potency, µM (top dose mostly 46.1 µM), hits mostly cytotoxic; 400,000 tested, 1.4% active; AID 1347075; also: % is scaled to controls: 0 for no effect and ±100 for the full control effect; nearly all actives have a fitted effect of over 60% in size
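Viability of parental KB-3-1 cells, measured by CellTiter-Glo luminescence, followed a 72 h incubation at 37 °C with pinned compounds in phenol-red-free DMEM containing 10% FBS.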
KB-V1 MDR tox = kills drug-selected multidrug resistant KB-V1 cells | KB-V1 MDR cells viability, CellTiter-Glo, 72 h | Potency, µM (doses to about 46.1 µM), actives largely listed as cytotoxic | 400,000 tested, 3.4% active | AID 1347076; also: % is scaled to controls: 0 for no effect and ±100 for the full control effect; nearly all actives have a fitted effect of over 60% in size
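Cells of the MDR subline KB-V1 are plated, dosed with compound at multiple concentrations, and incubated 72 h at 37 degrees C; CellTiter-Glo is then added and luminescence read after 10 min.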
MCF10A rerep = DNA re-replication induction in MCF 10a cells. MCF 10A DNA re-replication, Hoechst nuclear intensity, 48 h. Potency, µM (titrated, usually from 46.1 µM), inactives show top-dose activity, positive = re-replication, usual class: activators. 350,000 tested, 2.9% active. AID 624296; also: % of control where 0% means no effect; nearly all actives have a fitted effect of over 50% in size
SW480 rerep = induces DNA re-replication in SW480 colon adenocarcinoma cells; AID 624297; Potency, µM (titrated, usually from 46.1 µM), for inactives: at the top dose re-replication activation, most hits filed as activators; SW480 DNA re-replication, Hoechst DNA content imaging, 48 h; 340,000 tested, 1.8% active; also: % of control where 0% means no effect; nearly all actives have a fitted effect of over 55% in size
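Compounds, transferred as 23 nL by pin tool, were incubated with cells for 48 hr; DNA content per nucleus was then quantified by Hoechst staining and fluorescence plate imaging.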
ELG1 DNA repair = inhibitors of ELG1-dependent DNA repair in HEK293T cells. HEK293T ELG1-luciferase reporter, luminescence, 16 h; DNA damage induced by 5-fluorouridine. Potency, µM (highest dose often 46.1 µM), inactives show at the highest dose activity change, negative = inhibition, hits mostly inhibitors. 330,000 tested, 2.3% active; also: % is scaled to controls: 0 for no effect and ±100 for the full control effect; nearly all actives have a fitted effect of over 55% in size
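In this reporter screen, reduction of luminescence relative to DMSO vehicle indicated activity. Compounds and 5-fluorouridine were added together to 2,000 cells per well, incubated for 16 hr at 37 °C, then developed with ONE-Glo.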
* marks the source's active call; other numbers are inactive results; [ ] = remark or other dose. The list is not random: actives were taken first. Their share in the collection is about 8.1%. Calls follow the shape of the dose curve; as a rule, active = well fitted curve in the direction sought with a large enough effect; inconclusive = small, poorly fitted or top-dose-only effect, or another doubt; inactive = no such curve, though single readings can be large; an effect the other way counts as inactive or inconclusive. Potency is read from the fitted curve at half-maximal effect.

COCCN(C(=O)COC(=O)c1ccc(Cl)s1)c1c(N)n(Cc2ccccc2)c(=O)[nH]c1=O was read as KB-3-1 tox inactive, KB-V1 MDR tox inconclusive, MCF10A rerep 1%, SW480 rerep -6% and ELG1 DNA repair inconclusive.
Screening CC(=O)N1CC(O)CC1C(=O)O (stereo unspecified) returned MCF10A rerep -1% and SW480 rerep -2%.
Cc1ccc(COC(=O)c2cc(S(=O)(=O)N3CCOCC3)ccc2C)cc1 was read as KB-3-1 tox inactive, KB-V1 MDR tox inactive, MCF10A rerep 23%, SW480 rerep -8% and ELG1 DNA repair 23µM*.
Screening COC(=O)c1sc(S(=O)(=O)NCc2cccs2)c(C(=O)OC)c1C returned KB-3-1 tox inactive, KB-V1 MDR tox inactive, MCF10A rerep 0%, SW480 rerep -5% and ELG1 DNA repair 15µM*.
Screening CC(=O)OCC(=O)N1CCN(c2ccc([N+](=O)[O-])cc2)CC1 returned KB-3-1 tox inactive, KB-V1 MDR tox inactive, MCF10A rerep -3%, SW480 rerep -33% and ELG1 DNA repair -5%.
For Cc1ccc(-c2csc3ncnc(Sc4nnc(CN5CCCCCC5=O)o4)c23)cc1 the results were KB-3-1 tox 12µM*, KB-V1 MDR tox inactive, MCF10A rerep 15µM*, SW480 rerep inconclusive and ELG1 DNA repair inconclusive.
CCCCNC(=O)c1ccc(Cn2c(=S)[nH]c3c([nH]c4ccc(OC)cc43)c2=O)cc1 was read as KB-3-1 tox inconclusive, KB-V1 MDR tox inactive, MCF10A rerep 16µM*, SW480 rerep inconclusive and ELG1 DNA repair inconclusive.
`COc1cccc(/C=N/NC(=O)c2nnn(-c3nonc3N)c2CN(C)C2CCCCC2)c1` gave KB-3-1 tox inactive and KB-V1 MDR tox inactive.
`Oc1ccc(Br)cc1/C=N/n1cnc2ccccc21` gave KB-3-1 tox inactive, KB-V1 MDR tox 15µM*, MCF10A rerep inconclusive, SW480 rerep 2% and ELG1 DNA repair inconclusive.
`CC1=C(C(=O)Nc2ccc(F)cc2F)C2(CCN(C(C)C)CC2)OC1=O` gave KB-3-1 tox inactive and KB-V1 MDR tox inconclusive.
CC1=CC(=NOC(=O)/C=C/c2ccccc2)C=C(C)C1=O was read as KB-3-1 tox inconclusive, KB-V1 MDR tox inactive, MCF10A rerep inconclusive, SW480 rerep inconclusive and ELG1 DNA repair 4%.
For Cc1ccc(S(=O)(=O)N2CCOCC2)cc1C(=O)OCC(=O)N1CCCCC1 the results were KB-3-1 tox inactive, KB-V1 MDR tox 18µM*, MCF10A rerep 13%, SW480 rerep -4% and ELG1 DNA repair 7%.
`COc1ccc([C@H]2CC(=O)C=C(c3cc(F)ccc3OC)C2)cc1` gave KB-3-1 tox inconclusive, KB-V1 MDR tox inconclusive, MCF10A rerep 21µM*, SW480 rerep inconclusive and ELG1 DNA repair -26%.
Cc1cccc2cc3c(nc12)SC(=NCC1CCCO1)N(Cc1ccco1)C3 (stereo unspecified) was read as KB-3-1 tox inactive, KB-V1 MDR tox inactive, MCF10A rerep inconclusive, SW480 rerep 5.8µM* and ELG1 DNA repair inconclusive.
For COc1ccc(C2CC(=O)C3=C(C2)NC(C)=C(C(=O)Nc2ccccc2C)C3c2coc3ccc(C)cc3c2=O)cc1OC (stereo unspecified) the results were KB-3-1 tox inactive, KB-V1 MDR tox inactive, MCF10A rerep 7%, SW480 rerep 11% and ELG1 DNA repair 5.8µM*.
`O=C(CN1CCN(Cc2ccc(Cl)cc2)CC1)N/N=C/C=C/c1ccccc1[N+](=O)[O-]` gave KB-3-1 tox 21µM*, KB-V1 MDR tox inactive, MCF10A rerep inconclusive, SW480 rerep 18% and ELG1 DNA repair -27%.
Screening CS(=O)(=O)c1cccc(-c2csc(N3CCC(C(N)=O)CC3)n2)c1 returned KB-3-1 tox inactive, KB-V1 MDR tox inconclusive, MCF10A rerep -9%, SW480 rerep -8% and ELG1 DNA repair inconclusive.
`C=C1C=C(C(F)F)n2ncc(C(=O)NCc3ccc(Cl)cc3Cl)c2N1` gave KB-3-1 tox inactive and KB-V1 MDR tox inactive.
CCN(CC)C(=O)Cn1cnc2sc(C(=O)N3CCN(Cc4ccc5c(c4)OCO5)CC3)c(C)c2c1=O was read as KB-3-1 tox inactive, KB-V1 MDR tox inactive, MCF10A rerep -3%, SW480 rerep 5% and ELG1 DNA repair 8.2µM*.
`N#Cc1ccc(CN(Nc2ccccc2)c2ccccc2)cc1` gave KB-3-1 tox inactive and KB-V1 MDR tox inconclusive.
